Here are results for 28 compounds from PubChem BioAssay (NCATS).

The structures appear in SMILES notation. Inconclusive results are not listed. The source made the active and inactive calls. Unless noted, the call rests on the fitted dose curve.

Experiment [1] concerns the target Peroxisome proliferator-activated receptor delta (Homo sapiens) (UniProt Q03181). Put plainly: qHTS assay for small molecule agonists of peroxisome proliferator-activated receptor delta signaling (AID 588534).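 Further: 0% = DMSO basal wells and 100% = positive control agonist at 10 µM.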 In outline:
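Cell-based beta-lactamase reporter assay run in agonist mode: cells seeded and incubated 5 hrs at 37 C, compounds added and incubated 18 hrs at 37 C. CCF4 dye fluorescence read after 2 hrs at RT; EC50 and efficacy from Hill fits.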

Experiment [2] in a line: qHTS for Inhibitors of the Functional Ribonucleoprotein Complex (vRNP) of Lassa (LASV) Arenavirus: LASV Primary Screen - GLuc reporter signal (AID 1347082; calls by dose curve; tested in HEK293 reporter line; further: on the % scale 0 is the no-effect control and ±100 the full control effect; nearly all actives have a fitted effect of over 60% in size). (qHTS replaces the single test concentration by a dilution series.)
The nature of experiment [3]: qHTS for Inhibitors of the Functional Ribonucleoprotein Complex (vRNP) of Lassa (LASV) Arenavirus: Viability assay - alamar blue signal for LASV Primary Screen (AID 1347083; calls by dose curve; tested in HEK293 reporter line; further: on the % scale 0 is the no-effect control and ±100 the full control effect; nearly all actives have a fitted effect of over 80% in size).
Experiment [4] in a line: qHTS for Inhibitors of the Functional Ribonucleoprotein Complex (vRNP) of Lymphocytic Choriomeningitis Arenaviruses (LCMV): Viability assay - alamar blue signal for LCMV Primary Screen (AID 1347085; calls by dose curve; tested in HEK293 reporter line; further: on the % scale 0 is the no-effect control and ±100 the full control effect; nearly all actives have a fitted effect of over 80% in size).
Experiment [5] addresses Nucleoprotein (Lymphocytic choriomeningitis virus (strain Armstrong)) (UniProt P09992). The experiment can be described thus: qHTS for Inhibitors of the Functional Ribonucleoprotein Complex (vRNP) of Lymphocytic Choriomeningitis Arenaviruses (LCMV): LCMV Primary Screen - GLuc reporter signal (AID 1347086). Further: on the % scale 0 is the no-effect control and ±100 the full control effect; nearly all actives have a fitted effect of over 70% in size.
Experiment [6] is described as follows: qHTS profiling of the MIPE4 collection as inhibitors of Plasmodium falciparum (3D7) proliferation (AID 743344; call rule not given here;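 further: scaled between DMSO vehicle wells and 0.29 µM artemisinin as full inhibition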). The conditions noted are these: P. falciparum 3D7 in erythrocytes, SYBR Green DNA fluorescence, 72 h; at 28.5 µM (top of the series) unless noted. In outline: (§1)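 Erythrocytes infected with P. falciparum (0.3% parasitemia, 2.5% hematocrit) incubated with compounds 72 h at 37 C, 5% CO2. Lysis with saponin/Triton buffer containing SYBR Green I, overnight at room temperature in the dark; DNA fluorescence (485/535 nm) normalised to 0.29 uM artemisinin and DMSO.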

Experiment [7] can be described thus: qHTS profiling of the MIPE4 collection as inhibitors of Plasmodium falciparum (DD2) proliferation (AID 743345; call rule not given here). The conditions noted are these: P. falciparum Dd2 in erythrocytes, SYBR Green DNA, 72 h; at 28.5 µM (top of the series) unless noted. In outline:
as §1

Experiment [8] in a line: qHTS profiling of the MIPE4 collection as inhibitors of Plasmodium falciparum (DD2) proliferation (Rep 2) (AID 743346; call rule not given here). The conditions noted are these: P. falciparum Dd2 in erythrocytes, SYBR Green DNA, 72 h; at 28.5 µM (top of the series) unless noted. In outline: as §1
A short description of experiment [9]: qHTS profiling for inhibitors of Plasmodium falciparum (3D7) proliferation (AID 743322).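 Further: infected erythrocytes exposed to compound for 72 h before lysis; 100% = DMSO vehicle wells and 0% = 0.29 µM artemisinin.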 The conditions noted are these: P. falciparum 3D7 proliferation; at 28.7 µM (top of the series). In outline: as §1
A short description of experiment [10]: qHTS profiling for inhibitors of Plasmodium falciparum (DD2) proliferation (AID 743323; call rule not given here). The conditions noted are these: lower = more inhibition; at 28.7 µM (top of the series). In outline: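 1536-well qHTS; infected RBCs 0.3% parasitemia/2.5% Hct final; cpd 72 h 37 C 5% CO2; lysis buffer + SYBR Green I, o/n RT dark; FI 485/535; norm. to 0.29 uM artemisinin and DMSO, plate-stack corrected.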

Experiment [11] in a line: qHTS profiling for inhibitors of Plasmodium falciparum (HB3) proliferation (AID 743324; active means well fitted curve in the direction sought with a large enough effect; an effect the other way counts as inactive or inconclusive;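 further: 100% = DMSO vehicle wells and 0% = artemisinin-treated control wells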). The settings on record: Plasmodium falciparum HB3 blood-stage proliferation; at 28.7 µM (top of the series). In outline: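 P. falciparum HB3 grown in erythrocytes (0.3% parasitemia, 2.5% hematocrit final) with compound for 72 h at 37 C, 5% CO2. Parasite DNA detected by SYBR Green after saponin/triton lysis overnight; normalized to 0.29 uM artemisinin and DMSO.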

A short description of experiment [12]: qHTS profiling of the MIPE4 collection as inhibitors of Plasmodium falciparum (HB3) proliferation (AID 743347; call rule not given here;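 further: plate controls were DMSO vehicle wells for no effect and artemisinin wells for full effect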). The settings on record: P. falciparum HB3 in erythrocytes, SYBR Green DNA, 72 h; at 28.5 µM (top of the series) unless noted. In outline:
as §1

In experiment [13] the target is Voltage-gated inwardly rectifying potassium channel KCNH2 (Homo sapiens) (UniProt Q12809). Put plainly: qHTS Assay for Small Molecule Inhibitors of the Human hERG Channel Activity (AID 588834; active means well fitted curve in the direction sought with a large enough effect; an effect the other way counts as inactive or inconclusive;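 further: top concentration of the series differs between compounds; on the % scale 0 is the no-effect control and ±100 the full control effect; lower thallium flux fluorescence means stronger hERG block; nearly all actives have a fitted effect of over 50% in size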). In outline:
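Measured: FluxOR fluorescence after thallium stimulation in U2OS cells transduced with hERG by baculovirus. Compounds pre-incubated around 10 min; medium Opti-MEM with 2% FCS. AC50 from Hill equation.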

For experiment [14], the target named is Luciferin 4-monooxygenase (Photinus pyralis) (UniProt P08659). The experiment can be described thus: Biochemical firefly luciferase enzyme assay for NPC (AID 624030; active means well fitted curve in the direction sought with a large enough effect; an effect the other way counts as inactive or inconclusive;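 further: purified P. pyralis luciferase at 10 nM with luciferin and ATP substrate; 0% = DMSO and -100% = full luciferase inhibition by PTC124 control; nearly all actives have a fitted effect of over 70% in size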). In outline: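 Purified P. pyralis luciferase at 10 nM in 50 mM Tris Acetate (final), luminescence read within 5 minutes of enzyme addition to compounds. Activity normalised to PTC124 versus DMSO; concentration-response curves classed by r2, magnitude and activity.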
Chain of Luciferin 4-monooxygenase (Photinus pyralis) (P08659 whole entry, looked up): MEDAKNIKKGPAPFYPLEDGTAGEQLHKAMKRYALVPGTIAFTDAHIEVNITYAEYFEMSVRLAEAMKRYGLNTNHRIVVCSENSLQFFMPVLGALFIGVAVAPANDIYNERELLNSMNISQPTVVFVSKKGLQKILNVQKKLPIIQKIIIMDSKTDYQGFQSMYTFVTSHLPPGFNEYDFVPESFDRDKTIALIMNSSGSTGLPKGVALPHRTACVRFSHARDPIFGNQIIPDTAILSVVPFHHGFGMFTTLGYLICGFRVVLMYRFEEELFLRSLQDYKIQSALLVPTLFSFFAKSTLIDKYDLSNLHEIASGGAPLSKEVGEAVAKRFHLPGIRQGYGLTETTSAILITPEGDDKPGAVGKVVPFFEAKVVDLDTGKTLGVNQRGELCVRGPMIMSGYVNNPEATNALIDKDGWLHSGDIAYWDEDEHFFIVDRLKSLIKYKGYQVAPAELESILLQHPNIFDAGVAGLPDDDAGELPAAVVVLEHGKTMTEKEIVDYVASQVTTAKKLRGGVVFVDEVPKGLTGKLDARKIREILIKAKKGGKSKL

Chain of Nucleoprotein (Lymphocytic choriomeningitis virus (strain Armstrong)) (P09992 whole entry, looked up): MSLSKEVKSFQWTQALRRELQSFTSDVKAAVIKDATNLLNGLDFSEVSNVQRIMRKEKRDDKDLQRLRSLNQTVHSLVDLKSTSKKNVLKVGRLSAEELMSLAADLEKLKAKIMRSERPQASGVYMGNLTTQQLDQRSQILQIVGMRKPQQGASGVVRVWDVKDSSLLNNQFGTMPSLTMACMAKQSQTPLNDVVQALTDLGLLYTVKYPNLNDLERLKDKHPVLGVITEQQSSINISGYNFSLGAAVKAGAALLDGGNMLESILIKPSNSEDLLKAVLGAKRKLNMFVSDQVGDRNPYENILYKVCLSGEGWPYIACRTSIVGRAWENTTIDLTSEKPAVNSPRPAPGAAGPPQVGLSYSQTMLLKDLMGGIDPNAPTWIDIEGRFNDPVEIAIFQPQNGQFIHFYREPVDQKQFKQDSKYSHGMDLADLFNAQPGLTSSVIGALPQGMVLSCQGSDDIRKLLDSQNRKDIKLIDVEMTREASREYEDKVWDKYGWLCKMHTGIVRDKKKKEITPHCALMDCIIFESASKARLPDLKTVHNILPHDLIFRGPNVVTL
Chain of Peroxisome proliferator-activated receptor delta (Homo sapiens) (Q03181 whole entry, looked up): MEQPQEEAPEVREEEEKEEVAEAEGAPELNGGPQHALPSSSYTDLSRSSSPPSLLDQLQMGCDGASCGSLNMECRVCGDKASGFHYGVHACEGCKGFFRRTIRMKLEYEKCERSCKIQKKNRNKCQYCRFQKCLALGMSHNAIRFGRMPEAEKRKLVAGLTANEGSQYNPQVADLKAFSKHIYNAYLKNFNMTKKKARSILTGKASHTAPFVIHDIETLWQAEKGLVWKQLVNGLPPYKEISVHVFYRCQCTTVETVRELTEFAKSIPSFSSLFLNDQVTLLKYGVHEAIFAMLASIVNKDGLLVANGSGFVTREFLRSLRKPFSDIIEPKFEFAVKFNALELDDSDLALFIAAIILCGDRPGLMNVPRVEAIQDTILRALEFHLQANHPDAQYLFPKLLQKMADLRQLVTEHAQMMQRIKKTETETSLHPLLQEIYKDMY
Chain of Voltage-gated inwardly rectifying potassium channel KCNH2 (Homo sapiens) (Q12809 whole entry, looked up): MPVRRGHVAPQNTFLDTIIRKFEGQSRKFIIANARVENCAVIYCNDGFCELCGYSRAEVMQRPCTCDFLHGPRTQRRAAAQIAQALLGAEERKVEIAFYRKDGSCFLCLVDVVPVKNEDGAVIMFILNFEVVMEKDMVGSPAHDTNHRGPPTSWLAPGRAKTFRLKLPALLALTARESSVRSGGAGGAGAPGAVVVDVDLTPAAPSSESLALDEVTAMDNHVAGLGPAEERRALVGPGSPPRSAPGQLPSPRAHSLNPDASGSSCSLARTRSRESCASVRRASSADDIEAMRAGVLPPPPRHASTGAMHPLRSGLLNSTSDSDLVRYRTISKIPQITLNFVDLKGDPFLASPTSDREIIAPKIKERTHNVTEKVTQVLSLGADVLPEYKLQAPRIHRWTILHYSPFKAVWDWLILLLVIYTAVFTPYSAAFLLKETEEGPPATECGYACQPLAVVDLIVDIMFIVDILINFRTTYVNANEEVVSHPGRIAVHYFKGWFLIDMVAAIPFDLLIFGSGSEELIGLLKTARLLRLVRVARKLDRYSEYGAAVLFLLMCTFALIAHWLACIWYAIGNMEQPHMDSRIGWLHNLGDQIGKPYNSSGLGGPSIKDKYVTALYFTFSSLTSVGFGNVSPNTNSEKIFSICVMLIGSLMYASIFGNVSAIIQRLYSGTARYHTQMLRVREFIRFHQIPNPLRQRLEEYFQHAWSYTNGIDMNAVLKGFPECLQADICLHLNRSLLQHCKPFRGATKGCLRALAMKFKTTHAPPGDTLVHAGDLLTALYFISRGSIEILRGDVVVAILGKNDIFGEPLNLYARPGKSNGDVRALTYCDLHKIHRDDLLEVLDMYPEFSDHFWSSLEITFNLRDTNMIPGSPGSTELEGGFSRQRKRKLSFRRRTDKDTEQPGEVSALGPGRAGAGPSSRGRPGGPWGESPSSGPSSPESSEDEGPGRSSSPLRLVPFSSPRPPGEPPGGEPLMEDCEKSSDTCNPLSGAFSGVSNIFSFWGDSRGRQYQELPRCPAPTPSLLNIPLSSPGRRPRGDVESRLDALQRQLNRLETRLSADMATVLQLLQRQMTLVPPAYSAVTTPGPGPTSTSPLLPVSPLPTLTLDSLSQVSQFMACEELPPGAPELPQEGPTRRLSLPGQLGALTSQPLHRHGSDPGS

Regarding `CCCCCCC(=O)O`, the Potency entry in experiment [1], in [2], in experiment [3], in experiment [4] and in experiment [5] was “inactive” in each case.

Regarding `C[C@H]1[C@H](NC(=O)C(=NOC(C)(C)C(=O)O)c2csc(N)n2)C(=O)N1S(=O)(=O)O`, in experiment [6], the parasite growth, % of DMSO control came to 97.7%. In experiment [7], the parasite growth remaining, % of DMSO control (lower = more inhibition) worked out at 91.7%. Also, the parasite growth, % of control (lower = inhibition) in [8] came out at 91.7%. Besides, the Potency entry in experiment [2], in [3], in experiment [4] and in [5] was “inactive” throughout.

For the compound `CCCCCCCCCCCCCc1ccccc1`, the Potency entry in [1], in [2], in [3], in experiment [4] and in experiment [5] was “inactive” throughout.

Take `NCCO/C=C/[C@H](N)C(=O)O`: the Potency entry in [1], in experiment [2], in experiment [3], in experiment [4] and in experiment [5] was “inactive” each time.

Regarding `CCCCCCCCCC(C)=O`, the Potency result in experiment [1], in experiment [2], in experiment [3], in experiment [4] and in experiment [5] was “inactive” each time.

On to `CC(C)Nc1nc(N)nc(Cl)n1`, for which the Potency entry in experiment [1], in [2], in [3], in [4] and in experiment [5] was “inactive” in each case.

Turning to `O=C(OCc1ccccc1)c1ccccc1O`, the Potency entry in experiment [1], in [2], in experiment [3], in experiment [4] and in experiment [5] was “inactive” throughout.

Turning to `O=C(C[C@@H]1NCCC[C@@H]1O)Cn1cnc2ccccc2c1=O`, in [9], the remaining parasite growth % (stronger effect = lower value) was -0.414%. The activity, percent of control in [10] is -0.451%. Further, the remaining proliferation (% of control), lower = more inhibition in [11] is -0.569%. The same compound showed a parasite growth, % of DMSO control in experiment [6] of 4.79%. Also, the parasite growth remaining, % of DMSO control (lower = more inhibition) in experiment [7] is 6.53%. In [8], the parasite growth, % of control (lower = inhibition) was determined as 22.5%. In addition, in experiment [12], the growth, % of control stood at 5.66%. The Potency result in [2], in experiment [3], in experiment [4] and in [5] was “inactive” in each case.

For `CC(=O)OCCC(C)C`, the Potency result in experiment [1], in experiment [2], in experiment [3], in experiment [4] and in experiment [5] was “inactive” each time.

In the case of `CNC1[C@H](O)C(O[C@@H]2C(O)C(O[C@H]3O[C@H]([C@@H](C)NC)CC[C@H]3N)[C@@H](N)C[C@H]2N)OC[C@]1(C)O` (stereo not given in full), the parasite growth, % of DMSO control in experiment [6] was found to be 93.1%. The parasite growth remaining, % of DMSO control (lower = more inhibition) in experiment [7] was determined as 103%. Further, the parasite growth, % of control (lower = inhibition) in experiment [8] stood at 111%. The Potency result in [2], in experiment [3], in experiment [4] and in [5] was “inactive” in each case.

For the compound `CS(C)=O`, the Potency result in experiment [1], in experiment [2], in experiment [3], in [4] and in experiment [5] was “inactive” each time.

`C=CCCCCCCCCC=O`: the Potency result in experiment [1], in experiment [2], in experiment [3], in [4] and in experiment [5] was “inactive” in each case.

`O=C(O)c1cc(O)c2ccccc2c1O`: the Potency entry in [1], in experiment [2], in experiment [3], in [4] and in experiment [5] was “inactive” each time.

`C=C1C[C@@]2(O)O[C@@]3(C[C@H]2C(C)C)[C@H](C)CC[C@H]13` returned a parasite growth, % of DMSO control in [6] of 70.7%. For the same compound, the parasite growth remaining, % of DMSO control (lower = more inhibition) in experiment [7] worked out at 75.7%. The parasite growth, % of control (lower = inhibition) in [8] was 48.2%. This compound also returned a growth, % of control in [12] of 68.4%. The Potency entry in experiment [2], in experiment [3], in experiment [4] and in experiment [5] was “inactive” in each case.

Consider `CCCCC(CC)CO` (stereo not given), for which the Potency result in experiment [1], in experiment [2], in experiment [3], in experiment [4] and in experiment [5] was “inactive” each time.

Consider `O=C(O)/C=C/C(=O)O`, for which the Potency result in experiment [1], in [13], in [14], in experiment [2], in experiment [3] and in experiment [4] was “inactive” each time. For the same compound, the Potency entry in experiment [5] was “inactive”.

With `O=C1CCc2ccccc2O1`, the Potency entry in [1], in experiment [2], in experiment [3], in experiment [4] and in [5] was “inactive” in each case.

Turning to `C=CCCCCCCCCCCCC`, the Potency result in experiment [1], in experiment [2], in [3], in experiment [4] and in experiment [5] was “inactive” each time.

On to `OCCO`, for which the Potency result in [1], in [2], in [3], in experiment [4] and in experiment [5] was “inactive” throughout.

As to `CCCCCCCCCCCCCCC`, the Potency entry in experiment [1], in experiment [2], in [3], in experiment [4] and in experiment [5] was “inactive” throughout.

`COc1cc(CNC(=O)CCCCC=CC(C)C)ccc1O` displayed a parasite growth, % of DMSO control in experiment [6] of 92.4%. Also, in experiment [7], the parasite growth remaining, % of DMSO control (lower = more inhibition) stood at 103%. In addition, the parasite growth, % of control (lower = inhibition) in experiment [8] worked out at 129%. Moreover, in experiment [12], the growth, % of control worked out at 105%. Besides, the Potency result in experiment [2], in [3], in experiment [4] and in experiment [5] was “inactive” throughout.

Consider `CCCCCCCCCCCCCCCC`, for which the Potency entry in experiment [1], in experiment [2], in experiment [3], in [4] and in experiment [5] was “inactive” throughout.

For the compound `c1ccc2c(c1)ccc1ccccc12`, the Potency entry in experiment [1], in experiment [2], in experiment [3], in [4] and in [5] was “inactive” each time.

Regarding `O=C(Nc1ccccc1)Nc1ccccc1`, the Potency entry in [1], in [2], in [3], in experiment [4] and in experiment [5] was “inactive” in each case.

Turning to `c1ccc(CSCc2ccccc2)cc1`, the Potency result in [1], in [2], in [3], in experiment [4] and in experiment [5] was “inactive” each time.

For the compound `CC(=O)OC/C=C(\C)CCC=C(C)C`, the Potency result in experiment [1], in experiment [2], in experiment [3], in experiment [4] and in experiment [5] was “inactive” in each case.

As for `COc1ccc(OC)cc1`, the Potency result in experiment [1], in experiment [2], in experiment [3], in experiment [4] and in [5] was “inactive” throughout.

With `CCC(CC)[C@H](NC(C)=O)[C@@H]1[C@H](O)[C@@H](C(=O)O)C[C@@H]1N=C(N)N`, the parasite growth, % of DMSO control in [6] is 81.5%. In addition, the parasite growth remaining, % of DMSO control (lower = more inhibition) in experiment [7] stood at 98.5%. The parasite growth, % of control (lower = inhibition) in [8] amounted to 112%. Moreover, the Potency result in experiment [2], in experiment [3], in [4] and in experiment [5] was “inactive” in each case.
